Results reported in ChEMBL document CHEMBL3988442, “University of Dundee, Small-Polar-MMV Screening Library” (2021).
About 13,000 (27%) of roughly 48,000 compounds showed an effect of 50% or more. This is one part of the list.

Test system: Wolbachia pipientis
Experiment: Anti-Wolbachia Cell-Based Screen
Assay type: functional
Design: scale not given: in the data most compounds retested in dose-response had high values
Settings: 5 µM

Compared with O=C(c1cccc(Cl)c1Cl)N1CCN(CC(O)Cn2cccn2)CC1 (stereo unspecified), CC(C)c1nnc2n1CCN(C(=O)c1ccc(Cn3cccc3)cc1)C2 is higher in “Percent Effect” value: -7.394% for the first, -2.793% for the second.

Going from Cc1ccn(-c2ccc(NCc3ccccc3F)nn2)n1 to Cc1nccn1-c1ccc(CNC(=O)c2ccc(O)nc2)cn1, the “Percent Effect” value rises from -4.619% to -3.999%.

Going from CSCCC(=O)N(C/C=C/c1ccccc1)CCO to O=C(NCCCn1ccnc1)C1COCC(=O)N1Cc1ccccc1 (stereo unspecified), the “Percent Effect” value rises from -21.61% to -1.911%.

Compared with CC(C)(C)Oc1ccc(C(=O)N2CCOCC2c2ncon2)cc1 (stereo unspecified), CC(C)c1nnc2n1CCN(C(=O)c1ccc(OCC(N)=O)cc1)C2 is lower in “Percent Effect” value: 0.1698% for the first, -11.93% for the second.

First: Oc1nnc(-c2cccs2)c2sc(N3CCCC3)nc12
Second: Cc1nc2sccn2c1C(=O)N1CCn2nc(C(=O)NC3CC3)cc2C1
The “Percent Effect” value of the first is lower: -2.433% for the first, 8.039% for the second.

Compared with CCC[C@H]1CN(Cc2ccc(N(C)C)nc2)C[C@@H]1NC(=O)CO, CC(C)Nc1ncc(CN2C[C@@H](CN3CCC(O)CC3)[C@@H](CO)C2)cn1 is higher in “Percent Effect” value: -10.52% for the first, -6.538% for the second.

Compared with CC(C)c1nnc2n1CCN(C(=O)c1ccc(-n3cnnc3)cc1)C2, CC(C)c1nnc2n1CCN(C(=O)c1ccc(S(C)(=O)=O)cc1)C2 is lower in “Percent Effect” value: -1.108% for the first, -9.775% for the second.

First: O=C(c1ccc(Cl)cc1)N1CCn2c(nn(-c3ccncc3)c2=O)C1
Second: O=C(c1ccc(Cl)cc1)N1CCn2c(nn(-c3ccc(Cl)cc3)c2=O)C1
The “Percent Effect” value of the first is higher: 118.8% for the first, 107.9% for the second.

First: O=C(c1ccncc1)N1CCn2c(nnc2-c2ccccc2)C1
Second: CN1CCN(Cc2cnc3n2CCN(C(=O)c2ccncc2)C3)CC1
The “Percent Effect” value of the first is lower: -8.4% for the first, 9.234% for the second.

First: Cc1ccc(-n2nc3n(c2=O)CCN(C(=O)c2ccc(Cl)cc2)C3)cc1
Second: O=C(c1ccc(Cl)cc1)N1CCn2c(nn(-c3cccc(Cl)c3)c2=O)C1
The “Percent Effect” value of the first is higher: 122% for the first, 114.6% for the second.

Going from Cc1cccc(-n2ncc(C(=O)N3CCn4c(C)nnc4C3)c2C)c1 to COc1ccc(C(=O)C2CCCN(c3cnccn3)C2)c(C)c1 (stereo unspecified), the “Percent Effect” value falls from -8.447% to -36.51%.

Going from CCOCCn1nc(C)cc1C(=O)N1CC[C@](C)(O)[C@H](C)C1 to C[C@@H]1CN(Cc2nc(C(N)=O)no2)CC[C@@]1(O)C1CC1, the “Percent Effect” value rises from -22.18% to 3.604%.

First: CCN(CC)C(CNCc1ccc(O)cc1)c1ccco1 (stereo unspecified)
Second: COc1ccc(CNC(=O)NCc2ccc(C(N)=O)cc2)cn1
The “Percent Effect” value of the first is lower: 0.1551% for the first, 4.713% for the second.

Going from Fc1ccccc1CN(CCCn1ccnc1)CC1CCOC1.O=C(O)CC(O)(CC(=O)O)C(=O)O (stereo unspecified) to COc1ccccc1CN(CCCn1ccnc1)CC1CCOC1.O=C(O)CC(O)(CC(=O)O)C(=O)O (stereo unspecified), the “Percent Effect” value rises from 96.39% to 173.3%.

First: Cc1ccc(CN(CCCn2ccnc2)Cc2c[nH]cn2)s1.O=C(O)CC(O)(CC(=O)O)C(=O)O
Second: CCc1ccc(CN(CCCn2ccnc2)Cc2ccc(C)s2)o1.O=C(O)CC(O)(CC(=O)O)C(=O)O
The “Percent Effect” value of the first is higher: -8.779% for the first, -10.6% for the second.

Compared with CCCN(Cc1cccnc1)Cc1ccc(C2CCCCO2)o1 (stereo unspecified), CN(Cc1cccnc1)CC1CCOc2ccccc2C1 (stereo unspecified) is lower in “Percent Effect” value: 8.313% for the first, 1.385% for the second.

Going from c1cncc(CN(CCCn2ccnc2)CC2CCOC2)c1 (stereo unspecified) to CC1COCCN1C(=O)NCCCn1ccnc1 (stereo unspecified), the “Percent Effect” value falls from 114.4% to -6.702%.

First: Cc1nc(C)c(C(=O)NCCOc2ccc(C(F)(F)F)cn2)o1
Second: Cc1cnc(N2C[C@H]3CCCC(N(C)Cc4ccccn4)[C@H]3C2)nc1.O=C(O)C(F)(F)F (stereo partly specified)
The “Percent Effect” value of the first is lower: -28.79% for the first, -11.38% for the second.

First: N[C@H]1CCCN(C(=O)c2cnc(COc3ccccc3)nc2O)C1
Second: CC(C)n1c(C2CCCN(CCS(C)(=O)=O)C2)nc2ccccc21 (stereo unspecified)
The “Percent Effect” value of the first is lower: -11.28% for the first, -3.684% for the second.

Compared with CCCN1CCN(Cc2cccc(OC(C)C)c2)[C@H]2CS(=O)(=O)C[C@H]21, CC(C)C1CN(c2cnccn2)CCC(=O)N1Cc1ccc(F)cc1 (stereo unspecified) is higher in “Percent Effect” value: -22.43% for the first, -0.3567% for the second.

Compared with COCCN1C[C@@H]2CN(c3cnccn3)C[C@@H]2C1=O, COCCn1ccnc1C1CCCN(c2cnccn2)C1 (stereo unspecified) is higher in “Percent Effect” value: -23.71% for the first, -8.201% for the second.

First: Cc1c[nH]nc1C1CCN(c2cnccn2)C1 (stereo unspecified)
Second: Cc1c[nH]nc1C1CCCN(c2cnccn2)C1 (stereo unspecified)
The “Percent Effect” value of the first is lower: 87.37% for the first, 152.5% for the second.

First: CCc1cnc(N2CCOC(CCOC)C2)nc1 (stereo unspecified)
Second: Cc1c[nH]nc1C1CN(c2ncccn2)CCO1 (stereo unspecified)
The “Percent Effect” value of the first is lower: -10.95% for the first, 139.2% for the second.

Going from Cc1cccc(C)c1OC1CN(Cc2cnc(N3CCOCC3)nc2)C1 to Cc1c[nH]nc1C1CN(c2cnccn2)CCO1 (stereo unspecified), the “Percent Effect” value rises from -7.257% to 155.2%.

Going from N#Cc1cccc(N2CCC(CO)(CCCc3ccccc3)CC2)n1 to COc1ccc(CNC(=O)C(NC(=O)Cc2ccccc2)C(C)C)cn1 (stereo unspecified), the “Percent Effect” value rises from -12.61% to 88.86%.

CC(C)(C)c1cnc(CNc2cccc(Cn3cnnc3)c2)o1 was tested, and the “Percent Effect” value was -22.9%.
